# Laboratory results published in PubChem BioAssay AID686978 (National Center for Advancing Translational Sciences (NCATS), 2013).
# “And” between values parts separate entries of the source, which are not always exact repeats. Equal values may be shown once. Among all 420,000 compounds or so, about 64,000 (15%) were called active. About 27% were inconclusive and are not listed. The call rests on the fitted dose curve; in most records, active means well fitted inhibition curve with a large enough effect; inconclusive means small, poorly fitted or top-dose-only effect; inactive means flat fitted curve, though single readings scatter. These entries were drawn from the full list. Some compounds were tested as several samples or in several runs, with calls that do not always agree.
# Test: qHTS for Inhibitors of human tyrosyl-DNA phosphodiesterase 1 (TDP1): qHTS in cells in absence of CPT; further: nearly all actives have a fitted effect of over 55% in size
# Details: DT40 Tdp1-/- hTDP1 cells, no CPT, ATP luminescence, 48 h; activity change, negative = growth inhibition: at 46.2 µM (top of the series)
# How it was run: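 Seeded 400 DT40-hTDP1 cells/well (vehicle DMSO, no 20 nM CPT); pinned compounds; ≥48 hr at 37 °C; CellTiter-Glo luminescence as viability measure.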
# On the % scale 0 is the no-effect control and ±100 the full control effect; potency means the concentration at half of the fitted maximal effect.
SMILES,"activity change, negative = growth inhibition",Potency
CCC(=O)N1c2ccccc2NC2=C(C(=O)CCC2)C1c1ccco1 (centres undefined),-2.89% (inactive),
CC(C)(C)c1ccc(C(=O)NCc2ccco2)cc1,-25.6% (inactive),
COc1ccc(NC(=O)NNC(=O)COc2cc(C)c(Cl)c(C)c2)c(OC)c1,-9% (inactive),
COc1cc2c(cc1CNC[C@H]1O[C@@H](n3cnc(C(N)=O)n3)[C@H](O)[C@@H]1O)OCO2,-13.2% (inactive),
N#C/C(=C\c1ccc(O)c(O)c1)C(N)=O,,inactive and 29.9 µM (active)
Cc1cc(C)nc(SCc2cn3c(C)cc(C)nc3n2)n1,-8.17% (inactive),
Cn1c(=S)sc2ccc3ccccc3c21,-26.6% (inactive),
Cc1csc(NC(=O)CSc2nc(=O)n(CCCN(C)C)c3c2CCC3)n1,4.86% (inactive),
COC(=O)[C@]12CCCCC=C1N(CCC1=CCCCC1)C(=O)[C@H](CC(=O)NCC1CCCCC1)C2,,23.1 µM (active)
CCCc1ccc(C(=O)COC(=O)CN2C(=O)NC3(CCCCC3C)C2=O)cc1 (centres undefined),13.5% (inactive),
C=C[C@](C)(O)CCC1C(=C)CCC2[C@@](C)(CO)CCC[C@@]12C (some centres undefined),,18.4 µM (active)
NS(=O)(=O)c1cccc(NC(=O)CN2CCCc3ccccc32)c1,-2.52% (inactive),
O=C(CCc1ccccc1)NNc1ccc(F)cc1,-26.9% (inactive),
COc1ccc(NC(=O)C(=O)NCC(=O)Nc2cccc(C(F)(F)F)c2)cc1,10% (inactive),
NC(=O)C1CC(=O)N(c2ccc(OCC(=O)NCc3ccccc3)cc2)C1 (centres undefined),0.0429% (inactive),
C[C@H](C(=O)CC(=O)OC(C)(C)C)[C@H](O)c1ccc(C(F)(F)F)cc1,-27.5% (inactive),
C=CCc1c(C)nc2cc(-c3ccccc3)[nH]n2c1=O,-19.6% (inactive),
c1cc(-c2nn[nH]n2)ccc1CN1CCCCC1,-14.8% (inactive),
CC(=O)Nc1ccc(NC(=O)CS(=O)(=O)c2cn(CC(=O)N3CCCCC3)c3ccccc23)cc1,-5.42% (inactive),
Cc1cc(NC(=O)CSc2ncc(C(F)(F)F)cc2Cl)no1,-18.9% (inactive),
Cc1cc(NC(=O)CSc2ncc(C(=O)Nc3ccc(Cl)cc3)c(=O)n2C)no1,-3.88% (inactive),
O=C(NCC1CCCO1)/C(=C/c1ccc(Cl)cc1)NC(=O)c1ccccc1 (centres undefined),-11.4% (inactive),
CCCC[C@@H]1CN=C(N)N1CCCC,,7.31 µM (active)
Cn1ccnc1SCC(=O)Nc1ccc2c(c1)OCCO2,17% (inactive),
Cc1cccc(NC(=O)CSc2nnc(NC(=O)CN3CCOCC3)s2)c1,-27.8% (inactive),

SMILES,"activity change, negative = growth inhibition",Potency
CCOC(=O)/C=c1\s/c(=C\c2ccc(C#N)cc2)c(=O)n1CC(=O)Nc1cccc(C)c1C,,5.17 µM (active)
Cc1nc2ccccn2c(=O)c1NC(=O)c1cccs1,0.66% (inactive),
O=C1CCN(C(=O)Nc2ccccc2)N1,1.14% (inactive),
Cc1ccnc(NC(=O)CNC(=O)c2ccccc2)c1,5.46% (inactive),
COc1ccc(C(=O)NCCCN2CCOCC2)cc1Br,6.89% (inactive),
O=C(Nc1cc2c3c(c1)CC(=O)N3CCC2)c1ccccc1F,-7.35% (inactive),
COc1ccccc1OCCNCC(O)COc1cccc2[nH]c3ccccc3c12 (centres undefined),,16.4 µM (active)
O=C(CSc1ccc(-c2ccco2)nn1)NCc1ccc2c(c1)OCO2,-1.47% (inactive),
CC(C)CCNC(=O)Cn1c(=O)oc2cc(S(=O)(=O)N3CC(C)CC(C)C3)ccc21 (centres undefined),,16.4 µM (active)
CCOC(=O)[C@]12CCCC=C1N(CCC1=CCCCC1)C(=O)[C@H](CC(=O)N1CCOCC1)C2,,16.4 µM (active)
CN(C)CCNC(=O)c1[nH]nc2c1CCc1ccccc1-2,-11.9% (inactive),
COc1ccc(C2=NC3(CCCCC3)N(CC(=O)Nc3ccc(C(C)C)cc3)C2=O)cc1,,20.6 µM (active)
Cc1cccc(N2CCN(C(=O)CCSCc3ccccc3F)CC2)c1C,,20.6 µM (active)
C=CCC[C@H](CCCCC)OC(=O)/C=C/[C@H](O)[C@@H](O)C[C@@H](O)CC=C,,14.6 µM (active)
CCN(C(=O)COC(=O)c1cc(S(=O)(=O)N2CCc3ccccc32)ccc1OC)C1CCS(=O)(=O)C1 (centres undefined),0.801% (inactive),
CCCN(c1ccc(C(C)C)cc1)S(=O)(=O)c1c(C)[nH]c(=O)[nH]c1=O,-9.18% (inactive),
O=C(NNC(=O)c1csc(-c2cccnc2)n1)Nc1ccc(Cl)cc1,-26.1% (inactive),
O=C(Nc1ccccc1C(=O)N1CCCCCC1)c1ccccc1Cl,-4.37% (inactive),
Cc1ccccc1C(=O)NC(=S)NC1CC1,-9.02% (inactive),
CC1C(=O)Nc2ccccc2N1C(=O)c1ccc(F)cc1F (centres undefined),-0.847% (inactive),
CC(C)CNC(=O)c1cc(-c2ccc(Br)cc2)on1,-14.2% (inactive),
Cc1cnc(C(=O)OCC(=O)NCCCc2ccccc2)cn1,-4.9% (inactive),
CCCCOCCCNC(=O)C[C@@H]1C[C@@]2(C(=O)OCC)CCCC=C2N(CCC2=CCCCC2)C1=O,,18.4 µM (active)
Cc1ccc(NC(=O)CCOc2ccccc2)cc1S(=O)(=O)Nc1ccccc1Cl,-25.4% (inactive),
